Only some compounds are listed: those with a hit (about 7.9% of all), similar ones and a draw of the others.
MCF10A rerep: DNA re-replication induction in MCF 10a cells | MCF 10A DNA re-replication, Hoechst nuclear intensity, 48 h | Potency, µM (series often up to 46.1 µM), for the others: at the top dose activity, positive = re-replication, hits mostly activators | 2.9% of 350,000 active; also: % of control where 0% means no effect; nearly all actives have a fitted effect of over 50% in size
HT1080-NT tox: kills 2HG-producing HT-1080-NT fibrosarcoma cells; HT-1080-NT fibrosarcoma viability, CellTiter-Glo ATP luminescence, 48 h; Potency, µM (doses to about 46.1 µM), without a hit: top-dose activity, negative = less viability, actives largely listed as cytotoxic; 1.6% of 360,000 active;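 also: NT is the 2HG producing partner of a matched IDH1 knockdown line; 0% = DMSO-treated cells and -100% = media-only wells without cells; nearly all actives have a fitted effect of over 55% in size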
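A 48-hour cytotoxicity screen used HT-1080-NT cells plated 2 hours before compound delivery. ATP-based CellTiter-Glo luminescence measured viability, normalized to DMSO and no-cell controls.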
KB-3-1 cytotox: KB-3-1 parental cell cytotoxicity. Potency, µM (top dose mostly 46.1 µM), hits mostly cytotoxic. KB-3-1 viability, CellTiter-Glo ATP luminescence, 72 h. 1.4% of 400,000 active. AID 1347075; also: % is scaled to controls: 0 for no effect and ±100 for the full control effect; nearly all actives have a fitted effect of over 60% in size
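Cytotoxicity measured as CellTiter-Glo luminescence after 72 h at 37 C. Compound titrations were pinned onto drug-naive KB-3-1 parental adenocarcinoma cells grown in DMEM with 10% FBS, and normalized data fitted to concentration-response curves.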
SW480 rereplic: induces DNA re-replication in SW480 colon adenocarcinoma cells; 1.8% of 340,000 active; Potency, µM (series often up to 46.1 µM), without a hit: at the highest dose re-replication activation, usual class: activators; SW480 DNA re-replication, Hoechst DNA content imaging, 48 h; also: % of control where 0% means no effect; nearly all actives have a fitted effect of over 55% in size
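Readout is total intensity of Hoechst-stained nuclei, excited at 405 nm and collected at 500-530 nm. Compound treatment lasted 48 hr at 37 C in 5% CO2 before staining.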
HT1080 IDH1KD tx: HT-1080 IDH1 knockdown cell toxicity (counter line); 2% of 360,000 active; Potency, µM (top dose mostly 46.1 µM), inactives show at the top dose activity, negative = toxicity, usual class: cytotoxic; HT-1080 IDH1 knockdown viability, ATP luminescence, 48 h;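 also: 0% = DMSO wells and -100% = cell-free medium wells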
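Luminescent ATP read-out (CellTiter-Glo, 10 min at room temperature) after 48 h compound exposure at 37 °C gave viability of IDH1-knockdown HT-1080 cells. Activity was normalised to DMSO and cell-free wells, then fitted as concentration-response curves.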
KB-V1 cytotox: KB-V1 MDR subline cytotoxicity; Potency, µM (series often up to 46.1 µM), hits mostly cytotoxic; KB-V1 MDR cells viability, CellTiter-Glo, 72 h; 3.4% of 400,000 active; also: % is scaled to controls: 0 for no effect and ±100 for the full control effect; nearly all actives have a fitted effect of over 60% in size
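Drug-selected KB-V1 cells, grown in DMEM lacking phenol red with 10% FBS, receive compound titrations; after three days at 37 degrees C, surviving cell ATP is quantified by CellTiter-Glo luminescence and responses normalized and curve-fitted.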
* marks the source's active call; other numbers are inactive results; i = inactive; ? = inconclusive; . = no result given; [ ] = another dose, or the depositor's remark. Calls follow the shape of the dose curve; as a rule, active = well fitted curve in the direction sought with a large enough effect; inconclusive = small, poorly fitted or top-dose-only effect, or another doubt; inactive = no such curve, though single readings can be large; an effect the other way counts as inactive or inconclusive. Potency is read from the fitted curve at half-maximal effect.

SMILES | MCF10A rerep | HT1080-NT tox | KB-3-1 cytotox | SW480 rereplic | HT1080 IDH1KD tx | KB-V1 cytotox
Cc1ccc2c(c1)NC(C(C)(C)C)CO2 (stereo not given) | -8.3% | 7.9% | i | 5.4% | 4.3% | i
Cc1ccc(Nc2ncc3c(=O)[nH][nH]c(=O)c3n2)cc1 | -18.9% | 1.4% | i | 3.6% | 1.1% | i
COC(=O)CN1C(=O)S/C(=C/c2cc(C)n(C)c2C)C1=O | 0.5% | -13.8% | i | -2.8% | -4.3% | 16.4µM*
CCC(C)Sc1ccc(-c2nc3cc(C)ccn3c2NC2CCCCC2)cc1 (stereo not given) | ? | 20.6µM* | ? | ? | ? | ?
Cc1ccccc1C(=O)N1CCN(CCNC(=O)C(=O)Nc2ccc(Br)cc2)CC1 | ? | -0.2% | i | 1.0% | -2.7% | ?
CN(CC(=O)Nc1ccc(S(=O)(=O)N2CCCC2)cc1)Cc1c(F)cccc1Cl | 8.9% | -9.3% | ? | 6.0% | 0.9% | 7.31µM*
CCOC(=O)Cn1nnc(-c2ccc([N+](=O)[O-])cc2)n1 | 32.8% | 3.7% | i | 14.1% | -0.4% | i
COc1ccc(-n2nc3c(c2NC(=O)CCl)CSC3)cc1 | 4.0% | 20.6µM* | 23.1µM* | ? | 7.31µM* | ?
COc1ccc(-c2oc3ccc(N4CCOCC4)cc3c2C#CCO)cc1 | 18.4µM* | ? | ? | ? | ? | ?
C/C(=N\NC(=S)NCc1ccccc1)c1ccc(C(C)(C)C)cc1 | ? | -25.9% | i | 3.9% | ? | 18.4µM*
CC1CCN(C(=O)CSCC(=O)O)CC1 | 19.2% | 8.3% | i | -5.5% | 12.2% | i
COC(=O)/C=C\C(C#N)(C#N)N=Cc1ccc(OC)cc1 | 13µM* | ? | ? | 6.51µM* | 5.8µM* | i
COc1cc(C(c2c(C)[nH][nH]c2=O)c2c(C)[nH][nH]c2=O)ccc1OCc1ccc([N+](=O)[O-])cc1 | 20.6µM* | 0.3% | i | ? | 13.2% | i
CCC(C(=O)N1CCc2cc(OC)c(OC)cc2C1)c1ccccc1 (stereo not given) | ? | 0.8% | i | ? | -2.6% | i
COc1ccc(CCNC(=O)c2c([S-])n(-c3ccc(C)cc3)c3cccc[n+]23)cc1 | 11.5% | ? | 11.6µM* | ? | ? | i
CCOC(=O)Cn1c(-c2ccccc2)nc2ccccc2c1=O | ? | 1.9% | i | -7.2% | 5.6% | i
NC(=O)c1ccc(N2CCCCC2)c(N2C(=O)C3CC=CCC3C2=O)c1 (stereo not given) | 2.2% | 0.4% | i | 1.1% | 7.7% | i
CC(C)(C)NC(=O)NC(=O)CSc1ncc(C(F)(F)F)cc1Cl | -2.1% | 9.9% | i | 2.0% | -3.8% | 13µM*
Cc1cccc(C)c1N1C(=O)c2ccccc2C1=O | 14.7% | -19.1% | i | 1.2% | -6.1%[9.24 µM] | i
C=CCn1c(SCC(=O)NNC(=O)Nc2cccc(Cl)c2)nnc1-c1ccccc1 | 1.1% | 1.6% | i | -7.7% | -2.0% | i
O=C(c1[nH]ncc1[N+](=O)[O-])N1CCOCC1 | -0.3% | -2.0% | i | -5.3% | 16.8% | ?
Cc1cc(S(=O)(=O)N2CCOCC2)ccc1OCC(=O)Nc1cccc(F)c1 | -3.0% | -27.3% | ? | -4.0% | -6.8% | i
Cc1c(C(=O)Nc2ccc3c(c2)OCCO3)oc2ccc(Br)cc12 | 2.5% | -1.1% | i | -1.3% | 1.4% | 20.6µM*
O=C(Cn1c(=O)n(Cc2cccs2)c(=O)c2cccnc21)Nc1ccccc1F | . | . | i | . | . | i
C=C1C(=O)O[C@@H]2[C@H]3O[C@]3(C)CC/C=C(\C)CC[C@@H]12 | 4.11µM* | 9.2µM* | i | -13.4% | 18.4µM* | i
SMILES | MCF10A rerep | HT1080-NT tox | KB-3-1 cytotox | SW480 rereplic | HT1080 IDH1KD tx | KB-V1 cytotox
O=C(Nc1cccc(S(=O)(=O)N2CCCCC2)c1)c1ccc2c(=O)n3c(nc2c1)CCCCC3 | 23.8% | -18.7% | 11.6µM* | -7.7% | ? | 5.8µM*
O=C(CCl)NCCCCCCCCCNC(=O)CCl | ? | 16.4µM* | ? | ? | 14.6µM* | ?
O=C(CCl)c1cc2c3c(c1)CC(=O)N3CCC2 | ? | -14.5% | i | 16.4µM* | ? | i
CCOC(=O)C1(Cc2ccc(OC)cc2)CCN(C(=O)CN2CCN(CC)CC2)CC1 | -1.4% | 0.4% | i | 1.3% | 3.2% | i
Cc1ccc(S(=O)(=O)N2CCOC2CNC(=O)C(=O)NCc2cccnc2)cc1 (stereo not given) | 13.8% | 0.4% | i | -4.2% | 6.6% | i
CN(C)S(=O)(=O)c1ccc2[nH]cc(/C=C/c3nc4ccccc4c(=O)n3-c3ccccc3)c2c1 | ? | ? | i | 3.26µM* | ? | ?
CC1CCN(CC(=O)NC2CCCCC2)CC1 | 3.5% | 16.8% | i | -0.8% | 15.3% | i
COc1ccccc1CCNCc1ccc(OC)c(OCc2ccccc2)c1 | 1.8% | ? | ? | ? | ? | 4.61µM*
Cc1ccc(C)c(N=Nc2ccc(O)c3ncccc23)c1 | 16.4µM* | ? | i | 4.7% | ? | ?
Cc1ccc(-c2ccc(C3C(C#N)=C(N)Oc4n[nH]c(C)c43)o2)cc1 (stereo not given) | 23.1µM* | -20.5% | i | ? | -14.5% | 25.9µM*
O=C(Cc1cccs1)Nc1ccc(Cl)c(S(=O)(=O)N2CCOCC2)c1 | -15.1% | ? | i | 5.8µM* | -3.6% | ?
Cc1onc(-c2ccccc2Cl)c1C(=O)N(Cc1nc(-c2ccccc2)no1)C1CCCCC1 | ? | -8.5% | ? | ? | ? | 18.4µM*
Cc1cc(S(=O)(=O)N2CCN(c3ccccc3C)CC2)ccc1F | 9.9% | -6.3% | i | -4.9% | -24.4% | i
CCO[C@H]1OC(C(=O)NC2CC2)=C[C@@H](c2ccccc2)[C@@H]1CCCO | 23.1µM* | ? | i | ? | ? | i
Cc1ccc(C)c(S(=O)(=O)N2CCCCC2CCNC(=O)C(=O)NCc2ccccn2)c1 (stereo not given) | 3.4% | 8.7% | i | -8.8% | 1.4% | ?
CN(C)c1ccc(/C=C/c2nc3ccccc3c(=O)n2-c2ccc(C(=O)O)cc2)cc1 | 18.4µM* | 1.8% | i | 20.6µM* | -11.5% | i
COc1cc(C(=O)Nc2ccc3c(c2)C(=O)c2ccccc2C3=O)cc(OC)c1OC | -2.8% | 7.3% | i | -4.4% | 27.3% | i
